Our source for the cross-linked residues values is publication PMC12280212.

Sequence of PPIA (P62937 whole entry): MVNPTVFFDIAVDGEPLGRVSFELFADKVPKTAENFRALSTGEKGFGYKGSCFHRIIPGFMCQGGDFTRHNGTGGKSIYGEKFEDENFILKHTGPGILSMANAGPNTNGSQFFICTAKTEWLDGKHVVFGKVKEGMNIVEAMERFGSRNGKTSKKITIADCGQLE
Sequence of GAPDH, P04406 (P04406 whole entry): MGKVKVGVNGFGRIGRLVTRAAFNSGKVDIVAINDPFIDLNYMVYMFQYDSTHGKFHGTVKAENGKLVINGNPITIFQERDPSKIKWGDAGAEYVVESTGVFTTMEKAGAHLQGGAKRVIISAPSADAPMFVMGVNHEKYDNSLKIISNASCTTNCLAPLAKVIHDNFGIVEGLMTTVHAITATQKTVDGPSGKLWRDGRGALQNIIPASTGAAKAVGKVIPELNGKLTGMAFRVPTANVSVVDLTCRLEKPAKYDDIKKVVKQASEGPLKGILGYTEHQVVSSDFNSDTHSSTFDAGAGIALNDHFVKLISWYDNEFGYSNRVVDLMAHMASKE
Sequence of YWHAQ, P27348 (P27348 whole entry): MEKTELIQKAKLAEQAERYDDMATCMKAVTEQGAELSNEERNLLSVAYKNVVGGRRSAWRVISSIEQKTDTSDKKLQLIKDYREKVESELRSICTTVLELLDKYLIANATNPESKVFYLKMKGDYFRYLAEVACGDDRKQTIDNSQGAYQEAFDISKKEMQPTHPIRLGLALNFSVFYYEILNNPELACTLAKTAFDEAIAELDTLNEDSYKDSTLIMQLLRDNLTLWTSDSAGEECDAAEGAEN
Sequence of ENO1, P06733 (P06733 whole entry): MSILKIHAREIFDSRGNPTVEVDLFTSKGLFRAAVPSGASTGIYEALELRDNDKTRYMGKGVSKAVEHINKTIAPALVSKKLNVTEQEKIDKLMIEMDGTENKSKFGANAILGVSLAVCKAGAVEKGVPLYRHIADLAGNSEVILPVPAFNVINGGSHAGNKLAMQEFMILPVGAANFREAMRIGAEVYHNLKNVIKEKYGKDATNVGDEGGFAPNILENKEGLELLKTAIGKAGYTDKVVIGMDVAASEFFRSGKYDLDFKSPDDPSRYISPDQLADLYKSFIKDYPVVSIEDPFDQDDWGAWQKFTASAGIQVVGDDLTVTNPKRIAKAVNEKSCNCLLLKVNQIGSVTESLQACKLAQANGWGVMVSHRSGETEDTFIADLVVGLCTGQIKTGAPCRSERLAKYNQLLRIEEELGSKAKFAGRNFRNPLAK
Sequence of YWHAB, P31946 (P31946 whole entry): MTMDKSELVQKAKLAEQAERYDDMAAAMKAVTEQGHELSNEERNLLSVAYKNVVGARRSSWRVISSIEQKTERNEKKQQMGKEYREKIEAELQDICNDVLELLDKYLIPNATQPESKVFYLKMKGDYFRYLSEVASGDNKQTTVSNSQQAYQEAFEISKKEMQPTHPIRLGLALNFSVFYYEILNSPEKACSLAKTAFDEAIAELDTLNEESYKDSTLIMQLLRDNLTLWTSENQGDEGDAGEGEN

One experiment has as its target PPIA (UniProt P62937). Put plainly: cross-linking mass spectrometry. Particulars: DSSO, in cells.
Regarding VIM, P08670, the cross-linked residues entry is on record as “K445 - K76”. Same read-out and setting: the same measure for ENO1, P06733: “K256 - K82”; for GAPDH, P04406: “K251 - K76”.

The next experiment deals with RRBP1 (UniProt Q9P2E9). Put plainly: cross-linking mass spectrometry. Particulars: DSSO, in cells.
For RPL10A, P62906, the cross-linked residues result is on record as “K130 - K261”.

With SEC61B, P60468, the cross-linked residues entry is “K20 - K261”.

For the substance RPL11, P62913, the cross-linked residues result is “K67 - K270”. Take LRRC59, Q96AG4: the cross-linked residues entry was “K180 - K261”. Still for that read-out and setting: to RPL31, P62899 belongs “K91 - K261”.

A further experiment has as its target YWHAZ (UniProt P63104). Put plainly: cross-linking mass spectrometry. Particulars: DSSO, in cells.
As to S100A6, P06703, the cross-linked residues entry is reported as “K26 - K157”. Regarding YWHAQ, P27348, the cross-linked residues result was “K9 - K85”. The same measure, in the same setting: the same measure for YWHAB, P31946: “K11 - K85”.
